Screening results: PubChem BioAssay, University of Kansas High Throughput Screening Laboratory
Pf apPOL block = Pf-apPOL DNA polymerase inhibition | Recombinant Pf-apPOL, molecular beacon fluorescence, 1.5 h | inhibition, % at 10 µM | hit rate 0.25% among 210,000 | AID 1794808
mHTT-CaM PPI inh = mHTT-calmodulin interaction abrogation. AlphaScreen His-mHTT/GST-CaM binding, luminescence. inhibition, % at 15 µM. hit rate 3.6% among 190,000. AID 1671202;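 note: 0% = both proteins with DMSO and 100% = one protein alone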
Active calls of the source: *; nt = no result shown; + = active, no number. Hits are enriched below; roughly 3.5% of the tested compounds scored in any of these assays. Cut-off read from the data, not from the text of the source: active = inhibition above about 50%; inactive = the rest.

SMILES | Pf apPOL block | mHTT-CaM PPI inh
COc1ccccc1C1=NN(C(=O)CN2CCC(C)CC2)C(c2cccc(F)c2)C1 (stereo not given) | -7 | 22
COc1ccc(NC(=O)N2CCc3c(c4ccccc4n3C)C2)cc1 | -4 | 51*
COc1cc(C)c(-c2n[nH]c(C)c2Oc2ccccc2)c(O)c1 | 4 | 7
O=C(Cn1nnc(-c2ccccc2)n1)Nc1cccc([N+](=O)[O-])c1 | -3 | 7
Cc1ccc(S(=O)(=O)N(C)CC(=O)Nc2cccc([N+](=O)[O-])c2)cc1 | -11 | 7
COc1ccc(C2=NN(C(=O)CN3CCCCC3)C(c3ccc(C)cc3C)C2)cc1 (stereo not given) | -7 | 100*
CC1=C(C(=O)Nc2cccc(C(F)(F)F)c2)C(c2ccc(N(C)C)cc2)C2=C(CCCC2=O)N1 (stereo not given) | -3 | 57*
O=C1C(c2ccccc2)=C(c2ccccc2)c2ccccc21 | -1 | 41
CC(C)c1cc(C2CCCN2Cc2cc(Cl)ccc2O)on1 (stereo not given) | 4 | -30
CC(=O)NC(c1cccs1)c1cc([N+](=O)[O-])c2cccnc2c1O (stereo not given) | 0 | 100*
CC(C)(C)c1ccc(N2C(=O)CC(c3ccccc3)C2=O)cc1 (stereo not given) | 2 | nt
Cc1ccc2c(c1)N/C(=C(/C=C(\Cl)[N+](=O)[O-])[N+](=O)[O-])O2 | -4 | 45
COc1ccc(OC)c(C2CC(c3ccc(C)cc3)Nc3nnnn32)c1 (stereo not given) | 0 | 6
COc1ccc(Cl)cc1C(=O)Nc1cc(C)ccn1 | -4 | -9
COc1ccc(NC(=O)CN(C)S(=O)(=O)c2ccc3[nH]c4c(c3c2)CCCC4)cc1 | -3 | 56*
COc1cc(C(C#N)N2CCN(C(C#N)c3ccc(O)c(OC)c3)CC2)ccc1O (stereo not given) | -6 | -5
Cc1ccc(CNC(=O)c2ccc(-c3cccs3)nc2)o1 | 1 | 18
CCc1ccccc1Nc1nc(-c2ccccn2)cs1 | -2 | 99*
O=C1CCCC2=C1C(c1cccnc1)Nc1ccc(C(=O)c3ccccc3)cc1N2 (stereo not given) | -2 | 10
Cc1ccc(CNS(=O)(=O)c2ccc(F)c(C(=O)Nc3cccc(C)c3C)c2)cc1 | -2 | 7
Cc1nc2cc(N=Cc3ccc(Br)cc3)ccc2n1C | 53* | 5
COc1cc(NC(=O)N2CCOc3ccc(C)cc32)cc(OC)c1OC | -7 | 8
N#CC1=C(N)Oc2n[nH]c(-c3ccccn3)c2C1c1cccnc1 (stereo not given) | -3 | 29
O=C(Nc1cc(-c2nc3ccccc3s2)ccc1Cl)c1cncc(Br)c1 | -7 | -14
COc1cc(C=C2SC(=S)N(c3ccc4c(c3)OCO4)C2=O)cc(OC)c1OC | -5 | 17
SMILES | Pf apPOL block | mHTT-CaM PPI inh
O=C(Nc1ccc(Nc2ccc(-n3cccn3)nn2)cc1)Nc1cccc(F)c1 | -6 | 41
Cc1cccc(-c2nnc(C)c(N3CCc4ccccc4C3)n2)c1 | -1 | 100*
Cc1ccccc1NC(=O)c1ccc(C)c(S(=O)(=O)Nc2cccc(C(=O)O)c2)c1 | -4 | -3
Clc1ccc(CNc2ncn[nH]2)cc1 | -8 | -1
Cc1cccc(NC(c2ccncc2)c2ccc3cccnc3c2O)n1 (stereo not given) | 2 | 100*
Cc1ccc([C@H]2C[C@@H](O)[C@H](n3cc(C4CC4)nn3)CN2Cc2cccs2)cc1 | -1 | -4
Cc1cc(C)cc(C(=O)N2CCCC(COc3cccc(C(=O)NC4CC4)c3)C2)c1 (stereo not given) | -2 | 10
CC1Oc2ccccc2C=C1C=C1SC(=S)N(CCC(=O)O)C1=O (stereo not given) | -7 | 53*
Cc1nc(C)c(C(=O)Nc2ccc(F)cc2C)s1 | 0 | 2
CN1CCN(C(=O)c2cnc(-c3ccccc3)nc2N(C)Cc2ccccc2)CC1 | -8 | 68*
COc1ccc(C(=O)NC(Nc2ccc(C)cc2C)C(Cl)(Cl)Cl)cc1 (stereo not given) | 3 | 8
CCN(CC)C(=C(C(Cl)=C(Cl)Cl)[N+](=O)[O-])N(CC)CC | 2 | -1
O=C(NCCCNCCCNC(=O)c1ccc(/C=N/O)nc1)c1ccc(/C=N/O)nc1 | -3 | +
Cc1ccccc1/C=C1\C(=O)Nc2ccc(Cl)cc21 | -5 | 85*
CCOC(=O)N1CCN(C(=O)CN2CCC(c3nnc(-c4ccc(F)cc4)o3)CC2)CC1 | -5 | -7
Cn1nc(C(=O)NCc2ccccc2)c2c1CCN(C(=O)c1cccc(Cl)c1)C2 | -11 | 81*
O=C(NC(Nc1ccc(Br)cc1)C(Cl)(Cl)Cl)c1ccc(F)cc1 (stereo not given) | -3 | 87*
Cc1ccc(C(=O)N2CCN(c3ccc(Cl)cc3)CC2)cc1C | 15 | 19
O=S(=O)(Nc1cc(Cl)cc(Cl)c1)c1ccc(Cl)cc1 | nt | -24
Cc1nc(-c2cn(-c3cccc(Cl)c3)nn2)no1 | 5 | -10
CCOc1ccccc1N1CCN(c2nccn3cncc23)CC1 | -15 | 54*
Cn1c(=O)c(C(=O)NCc2ccc(Cl)cc2)nc2cccnc21 | -1 | 5
CC1Cc2ccccc2N1C(=O)c1ccc2nc(N3C(=O)CCC3=O)sc2c1 (stereo not given) | -5 | 52*
Cc1ccc(S(=O)(=O)NCCOc2nc(NC(C)C)nc(NC(C)C)n2)cc1 | 5 | 4
Cc1ccc(-c2nc(C3CCN(S(=O)(=O)c4ccc(C#N)cc4)CC3)no2)cc1 | -8 | -4
SMILES | Pf apPOL block | mHTT-CaM PPI inh
CN1C(=O)C2(CCN(S(=O)(=O)c3ccc(C#N)cc3)C2)c2ccccc21 (stereo not given) | -3 | 12
COc1cc(/C=C2/C(=O)ON=C2C)ccc1OCCc1ccccc1 | 0 | 20
CC1CN(C(=O)NC(C)(C)C)CC1c1nc(-c2ccccc2)no1 (stereo not given) | 2 | -4
CC(=O)N1CCc2cc(C(=O)N3CCCC3)ccc21 | -1 | 1
Cc1ccccc1-n1nc2c(c1NC(=O)c1ccccc1C(F)(F)F)CSC2 | -11 | 31
N#C/C(C(N)=O)=C1/C(=O)Nc2ccc(Br)cc21 | -2 | 20
Cc1ccc(C)c(NC(=O)CN2CCC3(CC2)N=C(c2ccc(F)cc2)C(=O)N3)c1 | 8 | 51*
O=C(O)CCN1C(=O)C2C3C=CC(C4CC34)C2C1=O (stereo not given) | -12 | 0
COc1cccc(C2C(C#N)=C(N)Oc3n[nH]c(C)c32)c1 (stereo not given) | 0 | -1
COc1cc(CN2COc3ccc4c(c3C2)OC(=Cc2ccccc2)C4=O)cc(OC)c1OC | -16 | 12
CSC1=NSC2=NC(=O)/C(=C\c3ccc(C)o3)C(=N)N12 | 7 | 1
N#CC1=C(N)OC2=C(C(=O)CC(c3ccccc3)C2)C1c1ccccc1F (stereo not given) | -9 | 14
COc1ccccc1Nc1nc(-c2c(C)nc3sccn23)cs1 | -4 | 80*
CCCCC[C@@H](C)N1C[C@H](COCc2ccccc2)Oc2cc(N3CCC[C@H]3C(N)=O)ccc2S1(=O)=O | -5 | 22
CCC1Oc2ccccc2C2CC(c3cccs3)=NN12 (stereo not given) | 3 | 75*
COc1ccc(-c2n[nH]c(C)c2Oc2ccccc2)c(O)c1OC | -7 | 48
